In the library only some 3.3% were active in any assay of this set; here they are far more common.
RE007 growth inh: qHTS Assay for Inhibitors of the HIV-1 protein Vpr. S. pombe RE007 Vpr strain, BacTiter-Glo ATP luminescence, 24 h. Potency, µM (highest dose often 92.2 µM), usual class: inhibitors. 360,000 tested, 0.21% active. AID 651644, 2012; active = well fitted falling curve with a large enough effect; inconclusive = small, poorly fitted or top-dose-only effect; inactive = no such curve, though single readings can be large or run the other way; note: nearly all actives have a fitted effect of over 50% in size
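Fission yeast RE007 carrying one integrated HIV-1 vpr copy, seeded at OD 0.01 in PMG+AL medium with 23 nL pinned compound. Grown 24 h at 30 degrees; viability read by BacTiter-Glo luminescence after 5 min.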
Sm TGR inh: qHTS Assay for the Inhibitors of Schistosoma Mansoni Peroxiredoxins; Schistosoma mansoni thioredoxin glutathione reductase (TGR), Q962Y6; purified TGR, DTNB reduction, TNB absorbance 405 nm; Potency, µM (series often up to 114 µM), usual class: inhibitors; 360,000 tested, 3% active; note: nearly all actives have a fitted effect of over 60% in size
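Kinetic colorimetric format: TGR-catalysed, NADPH-driven DTNB reduction monitored via TNB absorbance. Enzyme dispensed at 20 nM; compound exposure 15 min at room temperature before reaction start.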
Tb PYK inh: qHTS of Trypanosoma Brucei Inhibitors | TbPYK enzyme, Kinase-Glo Plus ATP luminescence, 45 min | Potency, µM (series often up to 76.8 µM), hits mostly inhibitors | 410,000 tested, 0.12% active | AID 624173, 2012; note: nearly all actives have a fitted effect of over 50% in size
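Enzyme and substrate buffer are dispensed first and compound is pin-transferred. ADP at 130 uM final then starts the reaction, which runs 45 min at room temperature. Detection reagent is added for 10 min before luminescence is imaged.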
LmPK inhibitor: qHTS Assay for Inhibitors of Leishmania Mexicana Pyruvate Kinase (LmPK) | purified LmPK, Kinase-Glo ATP luminescence, 1 h | Potency, µM (highest dose often 57.5 µM), most hits filed as inhibitors | 290,000 tested, 0.37% active | AID 1721, 2009
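qHTS format; LmPK 0.1 nM; substrates PEP 0.5 mM and ADP 0.1 mM. One-hour room-temperature incubation, then coupled luciferase luminescence; 0.5 nM enzyme wells mark activation.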
Giardia FBPA inh-1: qHTS Assay for Inhibitors of Fructose-1,6-bisphosphate Aldolase from Giardia Lamblia; A8B2U2; purified Giardia FBPA; Potency, µM (doses to about 59.6 µM), usual class: inhibitors; 290,000 tested, 0.71% active; note: nearly all actives have a fitted effect of over 55% in size
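40 nM FBPA preincubated 10 min at RT with compound (up to 57.5 uM final), then substrate plus GAPDH/TPI/NAD/arsenate coupling and diaphorase/resazurin added. Fluorescence read after 20 min at RT, 525/598 nm.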
Giardia growth: qHTS Assay for Inhibitors of Fructose-1,6-bisphosphate Aldolase from Giardia Lamblia: Giardia lamblia growth inhibition; shares compounds with Giardia FBPA inh-1; Giardia lamblia trophozoite growth inhibition; Potency, µM (doses to about 57.5 µM), most hits filed as inhibitors; 1,500 tested, 5% active; AID 2785, 2010;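 note: trophozoites exposed to compound for 48 h at 37 °C; nearly all actives have a fitted effect of over 70% in size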
Mammal cell tox: qHTS Assay for Inhibitors of Fructose-1,6-bisphosphate Aldolase from Giardia Lamblia: Mammalian cellular toxicity | shares compounds with Giardia FBPA inh-1 | mammalian cell viability counter-screen, qHTS | Potency, µM (highest dose often 57.5 µM), hits mostly inhibitors | 1,500 tested, 4% active;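 note: Chinese hamster ovary cells used as mammalian cytotoxicity surrogate; viability measured as cellular ATP by luminescence; compound exposure lasted 48 h before reading; nearly all actives have a fitted effect of over 60% in size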
Giardia FBPA inh-2: qHTS Assay for Inhibitors of Fructose-1,6-bisphosphate Aldolase from Giardia Lamblia: Primary screen confirmation | AID 2787, 2010 | 1,500 tested, 5% active | purified Giardia aldolase enzyme activity, qHTS | Potency, µM (top dose mostly 57.5 µM), hits mostly inhibitors | shares compounds with Giardia FBPA inh-1; note: nearly all actives have a fitted effect of over 45% in size
Rabbit aldolase: qHTS Assay for Inhibitors of Fructose-1,6-bisphosphate Aldolase from Giardia Lamblia: Rabbit FBPA Selectivity. shares compounds with Giardia FBPA inh-1. Rabbit muscle FBPA enzyme inhibition, selectivity counter-screen. Potency, µM (highest dose often 57.5 µM), most hits filed as inhibitors. 1,500 tested, 4% active; note: nearly all actives have a fitted effect of over 60% in size
Target sequence (P00883 whole entry, looked up): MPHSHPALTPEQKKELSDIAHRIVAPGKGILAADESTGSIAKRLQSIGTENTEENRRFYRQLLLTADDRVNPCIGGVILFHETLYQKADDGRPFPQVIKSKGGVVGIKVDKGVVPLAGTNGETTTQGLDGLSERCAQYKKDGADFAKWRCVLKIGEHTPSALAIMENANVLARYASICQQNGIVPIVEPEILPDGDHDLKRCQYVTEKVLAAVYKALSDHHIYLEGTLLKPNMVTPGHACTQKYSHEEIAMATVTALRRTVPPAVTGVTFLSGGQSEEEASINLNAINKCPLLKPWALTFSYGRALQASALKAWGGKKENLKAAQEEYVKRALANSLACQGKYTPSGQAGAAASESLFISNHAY
GAPDH counter: qHTS Assay for Inhibitors of Fructose-1,6-bisphosphate Aldolase from Giardia Lamblia: Coupling assay counterscreen confirmation; 1,500 tested, 6% active; Potency, µM (top dose mostly 57.5 µM), actives largely listed as inhibitors; GAPDH coupling enzyme counterscreen, biochemical, qHTS; shares compounds with Giardia FBPA inh-1; AID 2795, 2010; note: nearly all actives have a fitted effect of over 55% in size
Numbers stand for hits; - = inactive; ? = inconclusive; . = no result shown; [ ] = remark or other dose. Unless noted, calls come from the whole dose curve; as a rule, active = well fitted curve in the direction sought with a large enough effect; inconclusive = small, poorly fitted or top-dose-only effect, or another doubt; inactive = no such curve, though single readings can be large; an effect the other way counts as inactive or inconclusive.

SMILES	RE007 growth inh	Sm TGR inh	Tb PYK inh	LmPK inhibitor	Giardia FBPA inh-1	Giardia growth	Mammal cell tox	Giardia FBPA inh-2	Rabbit aldolase	GAPDH counter
CC(C(=O)Nc1cccc([N+](=O)[O-])c1)[n+]1ccccc1 (configuration not stated)	-	?	-	-	15.8µM	?	-	-	-	-
Nc1ccc2nc(CCCCc3nc4ccccc4[nH]3)[nH]c2c1	-	-	-	-	12.6µM	-	-	-	-	-
COc1cc(CN2CCN(CCCSc3cc(C(C)(C)C)c(O)c(C(C)(C)C)c3)CC2)cc(OC)c1OC	.	.	.	.	-	.	.	.	.	.
O=C(NCC(=O)N(c1ccccc1F)C(C(=O)NC1CCCC1)c1ccco1)c1ccco1 (configuration not stated)	-	-	-	-	-	.	.	.	.	.
COc1cccc2sc(Nc3nnc(-c4ccc(F)cc4)o3)nc12	-	-	-	-	15.8µM	-	-	-	-	-
CCOc1cc(-c2noc(-c3ccncc3)n2)cc(Br)c1OC	-	-	-	-	-	.	.	.	.	.
NC(=O)NC(=O)CC1S/C(=N/N=C2\CSC(=O)N2)NC1=O (configuration not stated)	-	-	-	-	13µM	-	-	-	-	-
COc1ccccc1CN1CCN(C(=O)COc2ccc3ccccc3c2)CC1	-	-	-	-	20µM	-[10.4 µM]	-	-	-	-
O=C(CCN1CCc2ccccc2C1)Nc1cccc(F)c1	-	-	-	-	?	.	.	.	.	.
O=C(O)c1nn(CC(=O)N2CCN(c3ccccc3)CC2)c(=O)c2ccccc12	-	-	-	-	-	.	.	.	.	.
COc1ccc(NC(=O)CC(NCc2ccccn2)C(=O)O)cc1 (configuration not stated)	-	.	-	-	11µM	-	-	-	-	-
CCC(CC)C(=O)OCc1cc(=O)n2nc(C3CCCCC3)sc2n1	.	-	-	.	.	.	.	.	.	.
COc1ccc(CCNC(=O)CSc2nnc(-c3ccco3)c(-c3ccco3)n2)cc1OC	.	2.24µM	.	-	12.6µM	-	-	-	-	-
COc1ccc(CN2CCN(Cc3cccc(F)c3)CC2)cc1OC	-	-	-	-	?	.	.	.	.	.
CC(=O)c1c(C)nc(-c2ccc(Cl)cc2)nc1N	-	-	-	-	5µM	-	-	-	-	-
CCOc1ccc(S(=O)(=O)N(C)c2ccc(OCC(=O)Nc3nccs3)cc2)cc1	-	-	-	-	-	.	.	.	.	.
Cc1cccc(-c2nnc(NC(=O)c3ccc(Cl)cc3)o2)c1	?	-	-	-	-	.	.	.	.	.
Cc1ccc(N2C(=O)CC(Sc3ncn[nH]3)C2=O)cc1C (configuration not stated)	?	0.316µM	-	-	17.7µM	-	-	-	-	-
Cc1ccc(C(c2nnnn2C2CCCCC2)N2CCN3CCCC3C2)cc1 (configuration not stated)	-	-	-	-	-	.	.	.	.	.
CCOC(=O)CSc1ccc(C(=O)Nc2ccc(Cl)cc2)cn1	-	-	-	-	-	.	.	.	.	.
COc1cc(Cc2ccc(N)c(OC)c2)ccc1N	-	-	-	-	-	.	.	.	.	.
C=CCNCCOCCOc1ccc(Cl)cc1C(C)(C)C	-	-	-	-	-	.	.	.	.	.
CN(C)CCCNCC(=O)c1c(-c2ccccc2)n(C)c2ccccc12	-	50.1µM	-	-	14.1µM	-	-	-	-	-
COc1cc(/C=C/C(=O)OC(C)C(=O)Nc2ccc(Cl)cn2)ccc1OC(F)F (configuration not stated)	-	.	-	.	.	.	.	.	.	.
